From PubChem BioAssay AID489043 (National Center for Advancing Translational Sciences (NCATS), 2010) come the findings set out here.

Inconclusive results are not listed. Values without a mark were called inactive. Activity calls are given as the source filed them. Calls come from the whole dose curve; as a rule, active = well fitted activation curve with a large enough effect; inconclusive = small, poorly fitted or top-dose-only effect; inactive = flat fitted curve, though single readings scatter.
Potency is the fitted concentration of half-maximal effect.

Relaxin receptor 2 (Homo sapiens), sequence (Q8WXD0 whole entry, looked up): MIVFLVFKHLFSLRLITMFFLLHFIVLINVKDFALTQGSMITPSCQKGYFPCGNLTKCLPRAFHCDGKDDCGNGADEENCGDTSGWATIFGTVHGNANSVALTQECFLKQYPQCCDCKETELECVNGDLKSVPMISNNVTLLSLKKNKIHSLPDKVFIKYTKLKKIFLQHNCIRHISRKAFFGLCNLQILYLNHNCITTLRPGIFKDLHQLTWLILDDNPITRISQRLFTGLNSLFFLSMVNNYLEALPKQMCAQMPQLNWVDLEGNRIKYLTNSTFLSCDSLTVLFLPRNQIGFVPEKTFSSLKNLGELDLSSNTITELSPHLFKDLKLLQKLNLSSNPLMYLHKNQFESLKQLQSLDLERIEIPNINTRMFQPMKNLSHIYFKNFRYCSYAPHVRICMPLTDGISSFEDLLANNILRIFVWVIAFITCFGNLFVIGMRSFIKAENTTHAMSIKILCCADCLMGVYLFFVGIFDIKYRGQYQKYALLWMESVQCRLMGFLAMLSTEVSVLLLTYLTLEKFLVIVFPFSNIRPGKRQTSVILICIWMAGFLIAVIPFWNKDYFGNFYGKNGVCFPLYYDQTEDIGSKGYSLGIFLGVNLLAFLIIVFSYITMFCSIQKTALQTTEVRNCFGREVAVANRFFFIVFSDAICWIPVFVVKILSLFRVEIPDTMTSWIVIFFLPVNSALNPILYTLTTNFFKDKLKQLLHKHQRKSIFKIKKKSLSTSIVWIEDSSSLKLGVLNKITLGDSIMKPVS

The target in the experiment is Relaxin receptor 2 (Homo sapiens) (UniProt Q8WXD0). Description: qHTS Assay for Agonists of the Relaxin Receptor RXFP1: RXFP2 Hit Validation. Note: nearly all actives have a fitted effect of over 65% in size. Conditions: HEK293 RXFP2 cAMP TR-FRET, 30 min; series mostly up to 44.7 µM; activation: at the top concentration. The text has this:
NIH Chemical Genomics Center [NCGC] NIH Molecular Libraries Probe Production Centers Network [MLPCN] MLPCN Grant: R03 MH085705-01A1 Assay Submitter (PI): Alexander Agoulnik NCGC Assay Overview: The relaxin hormone is involved in the variety of biological functions in normal tissues and diseases. The role of relaxin is well-established in female reproduction and parturition, mammary gland and endometrial development, maintenance of myometrial quiescence during pregnancy. Relaxin signaling through its G protein-coupled receptor (GPCR) RXFP1 results in ECM remodeling through regulation of collagen deposition, cell invasiveness, proliferation and overall tissue homeostasis. […] Recombinant human relaxin (rhRlx) is currently being tested in clinical trials as a protective agent in congestive heart failure, in treating severe preeclampsia, and as an anti-fibrotic agent in systemic sclerosis. Upon relaxin binding RXFP1 activation leads to the activation of adenylate cyclase (AC) via Gs. cAMP will activate PKA, which phosphorylates many signaling proteins. Thus, detection of cAMP increase is an easy and reliable indication of relaxin receptor activation. To screen for agonists of the relaxin receptor, a HEK293T cell line stably transfected with RXFP1 was used. RXFP1 activation was assayed by changes in cAMP levels as detected with a time-resolved fluorescence energy transfer (TR-FRET) cAMP detection kit. This assay measures activation of a cell expressing RXFP2, another GPCR targeted by relaxin, to determine the selectivity of compounds for RXFP1.
NCGC Assay Protocol Summary: This is a cell-based assay for cAMP second messenger response to screen for agonists of the RXFP2 receptor. The assay was conducted in the presence of a PDE4 inhibitor (Ro 20174). The cells were lysed and the cAMP levels were measured with a TR-FRET cAMP kit. Presence of cAMP in the cell lysate disrupts binding between the cryptate-labeled anti-cAMP and d2-labeled cAMP pair, leading to a decrease in the TR-FRET signal. Data were normalized to the controls for basal activity (buffer only) and 100% activity (29 nM porcine relaxin). The EC50 values were determined from concentration-response data modeled with the standard Hill equation 1536-well assay protocol for the HEK293 RXFP2 cAMP assay: (1) Add 3 ul HEK293 RXFP2 cell culture. 2000 cells/well in DMEM/F12, 10% FBS, 1x Pen/Strep (dispensed offline with MultiDrop Combi). (2) Incubate 16-24 hr at 37C, 5% CO2. (3) Add 1 ul 400uM Ro20174 in DPBS, 0.05% BSA, 0.005% Tween 20. (3) Add 23 nl compounds in DMSO solution. Final concentration was 0.5 - 58 uM. (4) Incubate 30 min at 37C, 5% CO2. (5) Add 1 ul cAMP-d2 in lysis buffer (HTRF cAMP HiRange kit, CisBio). (6) Add 1 ul anti-cAMP antibody-cryptate in lysis buffer (HTRF cAMP HiRange kit, CisBio). […]
Background: In qHTS, concentration-response curves come from the screen itself.
For the molecule `CCC(Oc1cc(Cl)ccc1Cl)C(=O)N1CCC2(CC1)OCCO2` (centres undefined), the “activation” value was 2.36% [at 115 µM].

As to `CCNC(=O)[C@H]1O[C@@H](n2cnc3c(N)ncnc32)[C@H](O)[C@@H]1O`, the Potency was 0.974 µM (active).

As to `O=C(O)c1sc2cc(Cl)ccc2c1Cl`, the “activation” value is 19.7%.

Regarding `Nc1ncc2[nH]cnc2n1`, the Potency is 17.4 µM (active).
